# Several values for one entry are separate records, joined by “and”; a condition that tells them apart may be missing. Identical values can stand only once. Records with an inconclusive call do not appear. A call without a number means that no potency is given here. Values without a mark were called inactive. Activity calls are given as the source filed them. Calls follow the shape of the dose curve; as a rule, active = well fitted cell-killing curve with a large enough effect in the repeat runs; inconclusive = weak or mixed curves, or effect the other way; inactive = flat fitted curve, though single readings scatter.
# Assays:
# [1] = cAMP Responsive Elements (CRE) small molecule antagonists, cell-based qHTS assay: qHTS cell viability counter screen (AID 2060913); conditions: CRE-bla HEK293T viability, CellTiter-Glo luminescence, 5 h; series mostly up to 92.4 µM; also: nearly all actives have a fitted effect of over 40% in size
# In short: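 Steps: cells plated and held 18 hrs at 37 C/5% CO2; compounds and NKH477 (0.25 uM final) added; 3 hrs incubation; reporter substrate read; CellTiter-Glo added to measure cytotoxicity by luminescence.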
# [2] = cAMP Responsive Elements (CRE) small molecule agonists, cell-based qHTS assay: qHTS cell viability counter screen (AID 2060914); conditions: CRE-bla HEK293T viability, CellTiter-Glo luminescence, 5 h; series mostly up to 92.4 µM;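 also: viability read after 3 h of compound exposure; nearly all actives have a fitted effect of over 50% in size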
# In short: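 Cells are seeded and incubated 18 h, treated with compounds in DMSO for 3 h, read for the bla reporter, then given CellTiter-Glo; luminescence is measured after 30 min at room temperature.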
# Potency is read from the fitted curve at half-maximal effect.
SMILES,Potency [1],Potency [2],"viability change, negative = cytotoxic [1]","activity change, negative = cytotoxicity [2]"
CCCCCCCCO[C@@H]1O[C@H](CO)[C@@H](O)[C@H](O)[C@H]1O,inactive,inactive,,
CO[C@]12C[C@@H](COC(=O)c3cncc(Br)c3)CN(C)[C@@H]1Cc1cn(C)c3cccc2c13,inactive,inactive,,
CCCCC/C=C\C/C=C\CCCCCCCC(=O)NC(C)c1ccccc1 (stereo not drawn),inactive,inactive,,
CCCCCCCCCCCCCCCC[N+](C)(C)CC,57.1 µM (active) and 26.6 µM (active),54.6 µM (active) and 26.6 µM (active),,
CCCCCCCCCCCCN(CCO)CCO,60.9 µM (active),60.9 µM (active),,
CCCCCCCCn1sc(Cl)c(Cl)c1=O,30.6 µM (active),43.3 µM (active),,
CC(C)c1ccc2cc(C(C)C)ccc2c1,inactive,inactive,,
O=C(Nc1ccc([N+](=O)[O-])cc1)Nc1ccc([N+](=O)[O-])cc1,inactive,inactive,,
O=C1NCCN1CCN1CCC(c2cn(-c3ccc(F)cc3)c3ccc(Cl)cc23)CC1,10.6 µM (active),inactive,,
CCCCCCC,inactive,inactive,,
CC1=C2[C@H](/C=C(\C)C(=O)O)CC[C@@H](C)[C@H]2CC1,inactive,inactive,,
C[C@]12C=CC(=O)C=C1CC[C@@H]1[C@@H]2C(=O)C[C@@]2(C)[C@H]1CC[C@]2(O)C(=O)CO,inactive,inactive,,
COc1ccc(COC=O)cc1,inactive,inactive,,
Cc1cc(N)c2cc(NC(=O)Nc3ccc4nc(C)cc(N)c4c3)ccc2n1,inactive,inactive,,
CCC1(C)C(=O)N(Cl)C(=O)N1Cl (stereo not drawn),inactive,inactive,,
Cc1cn([C@H]2C[C@H](N=[N+]=[N-])[C@@H](CO)O2)c(=O)[nH]c1=O,inactive,inactive,,
Cc1ccc(Cl)c(Nc2ccccc2C(=O)O)c1Cl,inactive,inactive,,
CCCCCCCCCCCCCCCCCBr,,,1.85% [at 18.9 µM],1.37% [at 18.9 µM]
CC1=C(/C=C/C(C)=C/C=C/C(C)=C/C(=O)O)C(C)(C)CCC1,inactive,inactive,,
CCOC(=O)c1ccc(N(C)C)cc1,inactive,inactive,,
CSc1ccc(O)cc1C,inactive,inactive,,
Nc1cc(C(F)(F)F)ccc1S,inactive,inactive,,
CC(=O)C1=C(C)[C@@H]2C[C@@]3(C1)[C@H](C)CC[C@H]3C2(C)C,inactive,inactive,,
CC1(C)[C@@H](OC(=O)CCC(=O)O)CC[C@]2(C)[C@H]3C(=O)C=C4[C@@H]5C[C@@](C)(C(=O)O)CC[C@]5(C)CC[C@@]4(C)[C@]3(C)CC[C@@H]12,inactive,inactive,,
CC(C)Cc1ccc(CC(=O)O)cc1,inactive,inactive,,

SMILES,Potency [1],Potency [2],"viability change, negative = cytotoxic [1]","activity change, negative = cytotoxicity [2]"
COc1ccc(OC(F)(F)F)cc1CN[C@H]1CCCN[C@H]1c1ccccc1,inactive,inactive,,
COC(=O)c1cccnc1,inactive,inactive,,
CC(O)C(C)O (stereo not drawn),inactive,inactive,,
Nc1ccc(N=Nc2ccc(N)cc2)cc1,inactive,inactive,,
CCCCNS(=O)(=O)c1ccc(C)cc1,inactive,inactive,,
CC(NC(CCc1ccccc1)C(=O)O)C(=O)N1C(=O)N(C)CC1C(=O)O (stereo not drawn),inactive,inactive,,
CCCCCCCCCCCCCC(=O)OC,inactive,inactive,,
Cc1cnc(C(=O)NCCc2ccc(S(=O)(=O)NC(=O)NC3CCCCC3)cc2)cn1,inactive,inactive,,
COCCOCCOCCOC,inactive,inactive,,
O=S(=O)(O)c1cc(S(=O)(=O)O)c2ccc3c(S(=O)(=O)O)cc(S(=O)(=O)O)c4ccc1c2c43,,,3.35% [at 18.9 µM],-11.7% [at 18.9 µM]
CCc1ccc(CCOc2ccc(CC3SC(=O)NC3=O)cc2)nc1 (stereo not drawn),inactive,inactive,,
Cc1onc(-c2c(Cl)cccc2Cl)c1C(=O)N[C@@H]1C(=O)N2[C@@H]1SC(C)(C)[C@@H]2C(=O)O,inactive,inactive,,
CCCCCCC(O)CCCCCCCCCCC(=O)O (stereo not drawn),inactive,inactive,,
Cc1noc(NS(=O)(=O)c2ccc(N)cc2)c1C,inactive,inactive,,
COC(=O)Nc1nc2ccc(S(=O)c3ccccc3)cc2[nH]1 (stereo not drawn),inactive,inactive,,
Cn1c(=O)c2c(ncn2C)n(C)c1=O,inactive,inactive,,
OC1(c2ccccc2)CCNCC1,inactive,inactive,,
CCCCCC1Nc2cc(C(F)(F)F)c(S(N)(=O)=O)cc2S(=O)(=O)N1 (stereo not drawn),inactive,inactive,,
OC[C@H]1O[C@H](O[C@H]2O[C@H](CO)[C@@H](O)[C@H](O)[C@H]2O)[C@H](O)[C@@H](O)[C@@H]1O,inactive,inactive,,
Clc1ccc2nsnc2c1NC1=NCCN1,inactive,inactive,,
Cc1occc(=O)c1O,inactive,inactive,,
COc1cc(NS(=O)(=O)c2ccc(N)cc2)ncn1,inactive,inactive,,
CSc1ccc(Cl)cc1,inactive,inactive,,
CCCCC(=O)O,inactive,inactive,,
OCCN(CCO)c1ccccc1,inactive,inactive,,

SMILES,Potency [1],Potency [2],"viability change, negative = cytotoxic [1]","activity change, negative = cytotoxicity [2]"
COC(=O)CCC(=O)OC,inactive,inactive,,
CCCCOC(=O)C(C)CC (stereo not drawn),inactive,inactive,,
CC[C@]1(O)C[C@@H]2CN(CCc3c([nH]c4ccccc34)[C@@](C(=O)OC)(c3cc4c(cc3OC)N(C)[C@H]3[C@@](O)(C(=O)OC)[C@H](OC(C)=O)[C@]5(CC)C=CCN6CC[C@]43[C@@H]65)C2)C1,inactive,inactive,,
CCCCCCCC/C=C/CCCOC(C)=O,inactive,inactive,,
CCCOC(=O)c1c(Cl)c(Cl)c(Cl)c(Cl)c1C(=O)OCCC,inactive,inactive,,
CC(C)(C)C(=O)Oc1ccc(S(=O)(=O)Nc2ccccc2C(=O)NCC(=O)O)cc1,inactive,inactive,,
CCN=c1cc2oc3cc(NCC)c(C)cc3c(-c3ccccc3C(=O)OCC)c-2cc1C,68.3 µM (active) and 50.8 µM (active),68.3 µM (active) and 61.1 µM (active),,
COc1ccc(C(=O)Nc2ccccc2)cc1[N+](=O)[O-],inactive,inactive,,
CC(O)CNCC(C)O (stereo not drawn),inactive,inactive,,
CCC(C)(CCC(C)C)C(=O)O (stereo not drawn),inactive,inactive,,
OC(CCN1CCCC1)(c1ccccc1)C1CCCCC1 (stereo not drawn),inactive,inactive,,
CCCCCCCC(=O)OCC(O)CO (stereo not drawn),inactive,inactive,,
N#Cc1cc2ccccc2c2ccccc12,inactive,inactive,,
C[Si]1(C)O[Si](C)(C)O[Si](C)(C)O[Si](C)(C)O1,inactive,inactive,,
BrC1CCC(Br)C(Br)CCC(Br)C(Br)CCC1Br (stereo not drawn),inactive,inactive,,
NC(=O)NC(N)=O,inactive,inactive,,
C=C(C)[C@@H]1CCC2=CC(=O)C[C@@H](C)[C@]2(C)C1,inactive,inactive,,
OC/C=C/CO,inactive,inactive,,
O=P(O)(O)O,inactive,inactive,,
COc1ccc(C(=O)c2cccc(O)c2)c(OC)c1,inactive,inactive,,
O/N=C/C=N/O,inactive,inactive,,
COC(=O)c1ccc(C(=O)OC)cc1,inactive,inactive,,
NCCCN1CCN(CCCN)CC1,inactive,inactive,,
Cn1c(=O)c2c(ncn2CCO)n(C)c1=O,inactive,inactive,,
CC(C)(C)C(=O)NCCCC(=O)O,inactive,inactive,,

SMILES,Potency [1],Potency [2],"viability change, negative = cytotoxic [1]","activity change, negative = cytotoxicity [2]"
CCCCOCCCC,inactive,inactive,,
O=c1c2ccccc2nnn1CCl,inactive,inactive,,
CCNC(=O)[C@@H]1CCCN1C(=O)[C@H](CCCN=C(N)N)NC(=O)[C@H](CC(C)C)NC(=O)CNC(=O)[C@H](Cc1ccc(O)cc1)NC(=O)[C@H](CO)NC(=O)[C@H](Cc1c[nH]c2ccccc12)NC(=O)[C@H](Cc1cnc[nH]1)NC(=O)[C@@H]1CCC(=O)N1,inactive,inactive,,
CCCCCCCCCCCC[N+](C)(C)CC(=O)[O-],inactive,inactive,,
COc1ccc2c(c1)C(=O)N(CCc1ccc(S(=O)(=O)NC(=O)NC3CCCCC3)cc1)C(=O)C2(C)C,inactive,inactive,,
CC(C)C(=O)OCc1cccc(OC(=O)[C@@H]2N3C(=O)[C@@H](NC(=O)Cc4ccccc4)[C@H]3SC2(C)C)c1,inactive,inactive,,
COc1c(Cl)c(Cl)c(Cl)c(Cl)c1Cl,inactive,inactive,,
Cc1cccc(C)c1NC(=O)CN1CCCC1,inactive,inactive,,
C[C@H](CCC(=O)NCC(=O)O)[C@H]1CC[C@H]2[C@@H]3[C@H](O)C[C@@H]4C[C@H](O)CC[C@]4(C)[C@H]3C[C@H](O)[C@]12C,inactive,inactive,,
O=S(=O)(O)c1ccc2cc(O)ccc2c1,inactive,inactive,,
C[C@H]1C[C@H]2[C@@H]3CCC4=CC(=O)C=C[C@]4(C)[C@@]3(F)[C@@H](O)C[C@]2(C)[C@@]1(O)C(=O)COP(=O)(O)O,inactive,inactive,,
CCCCCC/C=C/CCCCCCCC(=O)O,inactive,inactive,,
CC1=CC(=O)CC(C)(C)C1=O,inactive,inactive,,
O=C1CCC(N2C(=O)c3ccccc3C2=O)C(=O)N1 (stereo not drawn),inactive,inactive,,
CCO[Si](OCC)(OCC)OCC,inactive,inactive,,
O=S1OCCO1,inactive,inactive,,
O=S1(=O)OC(c2ccc(O)cc2)(c2ccc(O)cc2)c2ccccc21,inactive,inactive,,
COc1ccc(N)c([N+](=O)[O-])c1,inactive,inactive,,
CN(C)CCCN(C)C,,,8.18% [at 8.39 µM],-2.69% [at 8.39 µM]
O=C1OC[C@H](Cc2cccc(O)c2)[C@H]1Cc1cccc(O)c1,inactive,inactive,,
CCOc1cc(OCC)c(C(C)=O)cc1OCC,inactive,inactive,,
O=C(O)CCC(=O)Nc1ccc(S(=O)(=O)Nc2nccs2)cc1,inactive,inactive,,
CC(=O)N1CCN(c2ccc(O)cc2)CC1,inactive,inactive,,
O=C(c1ccc2c(c1)C(=O)OC2=O)c1ccc2c(c1)C(=O)OC2=O,inactive,inactive,,
